Consider 20 compounds from PubChem BioAssay (NCI).

Compounds without any hit were thinned out: in the full panel of roughly 83,000, 20% have a hit.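 Each cell line was grown in a 96-well plate and treated with one concentration of compound for 48 hours. Values below 10 were considered active.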 Values without a mark were called inactive. Activity calls are given as the source filed them.

Test systems include T-47D breast; BT-549 breast; MDA-MB-435 melanoma; SW-620 colon; MCF7 breast; HCC-2998 colon; KM12 colon; HCT-116 colon.
What all share (assay): NCI-60 one-dose screen, 48 h (100 = growth as untreated, 0 = no growth, -100 = all killed)
Holding throughout (details): 10 µM unless noted

Turning to `O=C(O)Cc1ccc(Cl)cc1`, the growth is 117% in the experiment with T-47D breast; 105% with BT-549 breast; 97.3% in the experiment on MDA-MB-435 melanoma; 111% with SW-620 colon; 99.2% in the experiment with MCF7 breast; 108% with HCC-2998 colon. Further, the growth with KM12 colon is 113%.
Consider `CN(C)CCOC(=O)Nc1ccc(Cc2ccc(NC(=O)OCCN(C)C)cc2)cc1`, for which the growth is 105% [100 µM] in the experiment on T-47D breast; 68.3% [100 µM] in the experiment on BT-549 breast; 76.4% [100 µM] with MDA-MB-435 melanoma; 85.8% [100 µM] in the experiment on SW-620 colon; 44.9% [100 µM] in the experiment on MCF7 breast; 46.2% [100 µM] with HCC-2998 colon. In the experiment on KM12 colon, the growth was 78.8% [100 µM].
For `CNc1ccccc1C(N)=O`, the growth is 98.1% with T-47D breast; 101% with BT-549 breast; 105% with MDA-MB-435 melanoma; 92.7% in the experiment with MCF7 breast; 96.8% in the experiment on HCT-116 colon; 106% with HCC-2998 colon. Also, in the experiment with KM12 colon, the growth is 101%.
On to `CCNC(=O)OCCc1c2ccccc2nc2ccccc12`, for which the growth was 109% with T-47D breast; 111% with BT-549 breast; 101% in the experiment on SW-620 colon; 89.6% in the experiment on MCF7 breast; 94.1% with HCT-116 colon; 110% in the experiment on HCC-2998 colon. The growth in the experiment on KM12 colon was 114%.
Turning to `CC(=O)OC(C)c1cccc(C#N)c1` (stereo unspecified), the growth is 99.1% in the experiment with T-47D breast; 109% in the experiment with BT-549 breast; 98.2% in the experiment on SW-620 colon; 101% in the experiment with MCF7 breast; 100% in the experiment on HCT-116 colon; 107% in the experiment on HCC-2998 colon. The growth in the experiment with KM12 colon is 104%.
`N#CC1(O)CCCCC1`: the growth in the experiment on T-47D breast is 103%; with BT-549 breast, 93.9%; in the experiment with MDA-MB-435 melanoma it was 99.3%; in the experiment with SW-620 colon, 110%; in the experiment on HCT-116 colon it was 103%; in the experiment with HCC-2998 colon, 93.3%. The growth with KM12 colon was 102%.
As for `CN(C)c1ccc2nc3ccc(=[N+](C)C)cc-3oc2c1`, the growth was 14.4% in the experiment with T-47D breast; 63.2% in the experiment on BT-549 breast; 9.01% (active) with SW-620 colon; -30.4% (active) in the experiment on MCF7 breast; 6.48% (active) with HCT-116 colon; 43.3% with HCC-2998 colon. Besides, in the experiment on KM12 colon, the growth is 35.1%.
Consider `O=C1C=CC(=O)C2=C1CCCC2`, for which the growth in the experiment with T-47D breast is 85.3%; in the experiment with BT-549 breast it was 91.6%; with MDA-MB-435 melanoma it was 102%; with MCF7 breast, 70.6%; in the experiment with HCT-116 colon, 91.8%; in the experiment on HCC-2998 colon, 123%. Also, the growth in the experiment on KM12 colon is 92.3%.
Regarding `COC(=O)c1ccc([N+](=O)[O-])c(C)c1`, the growth in the experiment with T-47D breast was 102%; in the experiment on BT-549 breast, 86.3%; with SW-620 colon it was 103%; in the experiment with MCF7 breast, 91%; in the experiment on HCT-116 colon, 95.6%; with HCC-2998 colon, 106%. Besides, the growth in the experiment on KM12 colon was 99.8%.
Regarding `Cc1cc(CO)c(O)c(CO)c1`, the growth in the experiment on T-47D breast was 96.4%; in the experiment with BT-549 breast, 94.7%; in the experiment with MDA-MB-435 melanoma, 106%; in the experiment on SW-620 colon, 99.9%; with HCT-116 colon it was 98.2%; in the experiment with HCC-2998 colon, 96.8%. Further, the growth with KM12 colon is 107%.
Regarding `O=c1cc(C(F)(F)F)[nH]c(=S)[nH]1`, the growth was 97.7% with T-47D breast; 122% in the experiment on BT-549 breast; 106% in the experiment on MDA-MB-435 melanoma; 94.9% in the experiment on MCF7 breast; 117% with HCC-2998 colon; 103% in the experiment on KM12 colon.
As to `Cn1c(=O)c2[nH]c(CCCCC(=O)O)nc2n(C)c1=O`, the growth is 113% in the experiment with T-47D breast; 106% in the experiment with BT-549 breast; 110% in the experiment on MDA-MB-435 melanoma; 101% in the experiment on SW-620 colon; 106% in the experiment on HCT-116 colon; 111% in the experiment on HCC-2998 colon. The growth in the experiment with KM12 colon was 106%.
On to `O=C(NCc1ccco1)Nc1cccc2c(NC(=O)NCc3ccco3)cccc12`, for which the growth in the experiment with T-47D breast is 69.2% [100 µM]; in the experiment on BT-549 breast, 57.1% [100 µM]; with MDA-MB-435 melanoma, 40% [100 µM]; in the experiment on SW-620 colon, 23.1% [100 µM]; in the experiment with MCF7 breast, 60.1% [100 µM]; in the experiment with KM12 colon, 61.1% [100 µM].
With `COc1ccc(Br)c(C=O)c1`, the growth in the experiment on T-47D breast is 69.9%; in the experiment with BT-549 breast, 76.6%; in the experiment with MDA-MB-435 melanoma it was 49.8%; in the experiment on MCF7 breast it was 31.5%; in the experiment on HCT-116 colon, 22.5%; with HCC-2998 colon it was 86%. The growth in the experiment on KM12 colon was 93.7%.
For `Nc1cc2c(cc1Cl)C(=O)c1ccccc1C2=O`, the growth was 35.7% in the experiment on T-47D breast; 37.9% in the experiment on BT-549 breast; 90.1% with MDA-MB-435 melanoma; 65.9% with MCF7 breast; 1.71% (active) with HCT-116 colon; 69% in the experiment with HCC-2998 colon. In the experiment on KM12 colon, the growth is 28.8%.
Take `C=C(C)[C@@H]1CC[C@]2(CO)CC[C@]3(C)[C@H](CC[C@@H]4[C@@]5(C)CC[C@H](O)C(C)(C)[C@@H]5CC[C@]43C)[C@@H]12`: the growth was 32.2% in the experiment on T-47D breast; 49.3% in the experiment with BT-549 breast; 77.9% in the experiment on MDA-MB-435 melanoma; 54.6% in the experiment with SW-620 colon; 42.9% in the experiment on MCF7 breast; 49.1% with KM12 colon.
Regarding `COc1cccc2c1Cc1ccccc1-2`, the growth is 101% in the experiment on T-47D breast; 106% with BT-549 breast; 103% in the experiment with MDA-MB-435 melanoma; 100% with MCF7 breast; 98.5% in the experiment on HCC-2998 colon; 104% with KM12 colon.
Take `COc1ccc(/C=C\C(=O)/C=C/c2ccc(OC)cc2)cc1`: the growth in the experiment on T-47D breast is 80.1%; in the experiment on BT-549 breast, 48.5%; in the experiment on MDA-MB-435 melanoma, -30.4% (active); in the experiment on MCF7 breast it was 11%; in the experiment with HCT-116 colon, -96.6% (active); in the experiment on HCC-2998 colon, -16% (active). Further, the growth in the experiment on KM12 colon is 4.59% (active).
On to `COc1ccc(C2CCCCC2=O)cc1` (stereo unspecified), for which the growth in the experiment on T-47D breast is 100%; with BT-549 breast, 111%; in the experiment on SW-620 colon it was 104%; in the experiment with MCF7 breast, 103%; in the experiment with HCT-116 colon it was 106%; in the experiment with HCC-2998 colon, 107%. The growth in the experiment with KM12 colon was 112%.
Regarding `CN(C)c1ccc(/C=C/C(=O)c2ccc(NC(N)=O)cc2)cc1`, the growth is 82% in the experiment on T-47D breast; 91.7% with BT-549 breast; 93.8% with MDA-MB-435 melanoma; 58.4% with MCF7 breast; 75.4% in the experiment with HCT-116 colon; 105% in the experiment with HCC-2998 colon. In the experiment with KM12 colon, the growth is 98.5%.
